Experimental data from PubChem BioAssay.
For some of these results: Entries with a potency or affinity are not part of this list. Some of the results follow. Activity calls are given as the source filed them.

Assays:
[1] = test system: TRPC4 beta (transient receptor potential cation channel C4), mouse; test: activators of mouse TRPC4 channel, confirmation, cell-based, Fluo4 calcium, HEK293 TRPC4beta/mu-opioid, duplicates, 10 µM (AID 2426;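 active means fluorescence ratio normalized to control raised more than 50% in primary screen plus both repeat runs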); settings: Fluo4 calcium fluorescence, at 10 µM; active compounds read high
[2] = test system: transient receptor potential cation channel C4 beta (TRPC4), mouse; test: activators of mouse TRPC4 channel, confirmation, cell-based, second round, Fluo4, HEK293 TRPC4beta/mu-opioid, 1 µM (AID 2461;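 active means primary screen active and over 50% activation in each of two duplicate runs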); settings: Fluo4 calcium fluorescence, at 1 µM; active compounds read high
[3] = test system: TRPC4 (transient receptor potential cation channel C4 beta), mouse; test: positive allosteric modulators of mouse TRPC4, confirmation, cell-based, second round, Fluo-4, HEK293 TRPC4beta/mu-opioid, 1 µM (AID 2554;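 active means primary screen hit whose fluorescence ratio, in both repeats, exceeds the weak agonist control mean by 3 SD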); settings: DAMGO EC20, Fluo-4 calcium flux, at 1 µM; active compounds read high
[4] = test system: TRPC4 beta (transient receptor potential cation channel C4), mouse; test: positive allosteric modulators of mouse TRPC4, confirmation, cell-based, Fluo-4, HEK293 TRPC4beta/mu-opioid (AID 2555;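 active means primary screen hit whose calcium fluorescence ratio, in both repeats, exceeds the weak agonist control mean by 3 SD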); settings: DAMGO EC20, Fluo-4 calcium flux, at 10 µM; active compounds read high
[5] = target: Short transient receptor potential channel 4 (Mus musculus) (UniProt Q9QUQ5); test: inhibitors of mouse TRPC4 channel, confirmation, cell-based, Fluo4, HEK293 TRPC4beta/mu-opioid (AID 2636); settings: DAMGO, Fluo4 calcium flux, at 10 µM; active compounds read high
[6] = target: Short transient receptor potential channel 4 (Mus musculus) (UniProt Q9QUQ5); test: inhibitors of mouse TRPC4 channel, confirmation, cell-based, second round, Fluo4, HEK293 TRPC4beta/mu-opioid, 1 µM (AID 2637;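 active means calcium signal ratio cut to more than 3 SD under the fully stimulated control mean yet still positive, in both repeats and the primary screen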); settings: Fluo4 calcium flux, DAMGO, at 1 µM; active compounds read high
[7] = target: Short transient receptor potential channel 4 (Mus musculus) (UniProt Q9QUQ5); test: mouse TRPC4 channel activators, dose response, cell-based, HEK293 TRPC4/mu-opioid, Fluo-4 calcium (AID 434937;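 active means primary screen activator hit with a dose response curve and TRPC4 channel activation at any tested dose; inactive means no activation, no dose response, or not a primary hit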)
[8] = target: Short transient receptor potential channel 4 (Mus musculus) (UniProt Q9QUQ5); test: TRPC4 positive allosteric modulators, dose response, cell-based, HEK293 TRPC4/mu-opioid, Fluo-4 calcium, EC20 DAMGO (AID 434941;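 active means earlier screen potentiator hit that boosts the TRPC4 ion channel at some dose, with a dose response; inactive means no potentiation, no dose response, or not a prior hit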;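 further: calcium entry triggered by an EC20 dose of DAMGO at the co-expressed mu-opioid receptor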)
[9] = target: Short transient receptor potential channel 4 (Mus musculus) (UniProt Q9QUQ5); test: mouse TRPC4 channel inhibitors, dose response, cell-based, HEK293 TRPC4/mu-opioid, Fluo-4 calcium (AID 434942;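 active means primary screen inhibitor hit that blocks the TRPC4 channel at some tested dose, yielding a dose curve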)
[10] = target: Short transient receptor potential channel 6 (Mus musculus) (UniProt Q61143); test: inhibition of mouse TRPC6 channel, confirmation, selectivity assay for TRPC4 inhibitor project, cell-based, HEK293, membrane potential dye, duplicate (AID 434948;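 active means active in primary screen and both duplicates, each dropping signal beyond three positive-control SD with fluorescence still positive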); settings: HEK293 TRPC6, membrane potential dye fluorescence, at 10 µM, stimulated with maximal-effect acetylcholine; active compounds read high
[11] = target: Short transient receptor potential channel 6 (Mus musculus) (UniProt Q61143); test: activation of mouse TRPC6 channel, confirmation, selectivity assay for TRPC4 activator project, cell-based, HEK293, membrane potential dye, duplicate (AID 434950;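 active means membrane potential signal rise above negative control mean plus 3 SD in both duplicates, also active in the earlier TRPC4 screen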); settings: HEK293 TRPC6, membrane potential fluorescence, at 10 µM; active compounds read high
[12] = target: Short transient receptor potential channel 6 (Mus musculus) (UniProt Q61143); test: TRPC6 potentiation by TRPC4 potentiator hits, confirmation, selectivity assay for TRPC4 potentiator project, HEK293 cells, membrane potential dye, duplicate (AID 434952;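 active means compound raising the membrane signal above positive-control mean plus 3 SD in both repeats, and a primary screen hit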); settings: HEK293 TRPC6, membrane potential dye fluorescence, at 10 µM, maximal acetylcholine added after compound; active compounds read high
[13] = target: Short transient receptor potential channel 4 (Mus musculus) (UniProt Q9QUQ5); test: calcium flux activators in TRPC4/5HT1a cells, counter-screen for TRPC4 activator project, cell-based, second counter screen, HEK293 TRPC4/5HT1a, Fluo-4 (AID 434977;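 active means calcium signal rise above buffer-control mean plus 5 SD in both duplicates, and also a hit in the primary screen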); settings: Fluo-4 calcium flux, at 10 µM; active compounds read high
[14] = calcium flux inhibitors in TRPC4/5HT1a cells, confirmation, counter-screen for TRPC4 inhibitor project, cell-based, second counter screen, HEK293 TRPC4/5HT1a, Fluo-4 (AID 434978;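 active means primary screen active whose calcium signal fell more than 3 SD beyond the full-serotonin control mean in both duplicate plates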;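 further: serotonin given first at submaximal then at maximal dose after compound preincubation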); settings: Fluo-4 calcium flux, at 10 µM, serotonin added to trigger calcium flux; active compounds read high
[15] = test system: TRPC4 (mouse), co-expressed with 5HT1a in HEK293; test: calcium flux potentiators in TRPC4/5HT1a cells, confirmation, counter-screen for TRPC4 potentiator project, cell-based, second counter screen, HEK293 TRPC4/5HT1a, Fluo-4 (AID 434979;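 active means signal rise over 3 SD above mean of control wells given weak agonist, in both repeats and first screen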); settings: Fluo-4 calcium flux, at 10 µM, serotonin added at its EC20 dose; active compounds read high
[16] = calcium flux activation in mu-opioid HEK293 cells, confirmation, counter-screen for TRPC4 activator project, cell-based, HEK293 mu-opioid receptor line (AID 449723;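 active means hit in primary screen, with calcium signal over 5 SD above buffer well mean in both duplicates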;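 further: counter screen cells carry the mu-opioid receptor alone and lack TRPC4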); settings: Fluo-4 calcium fluorescence, at 10 µM; active compounds read high
[17] = calcium flux enhancement in mu-opioid HEK293 cells, confirmation, counter-screen for TRPC4 allosteric potentiator project, cell-based, HEK293 mu-opioid receptor line (AID 449724;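 active means calcium signal rise more than 3 SD above the low-dose agonist control mean, in both duplicate plates and the primary screen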); settings: Fluo-4 calcium flux, at 10 µM, compound added before EC20 DAMGO stimulus; active compounds read high
[18] = nonspecific thallium flux increase in parental CHO-K1, confirmation, counter-screen for KCNQ2 potentiator project, cell-based, FluxOR thallium flux, duplicate (AID 2282;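 active means signal rise of at least 3 SD above the untreated control mean, in both duplicate wells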;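 further: counter screen of KCNQ2 potentiator hits so any rise reflects channel-independent effects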); settings: parental CHO-K1 cells, FluxOR thallium flux fluorescence; at 10 µM; active compounds read high; zero = vehicle mean+3SD, 100% = vehicle-minus-blank window
[19] = target: Potassium voltage-gated channel subfamily KQT member 1 (Homo sapiens) (UniProt P51787); test: human KCNQ1 channel potentiation off-target, confirmation, selectivity assay for KCNQ2 potentiator project, cell-based, CHO, FluxOR thallium flux (AID 2283;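 active means fluorescence ratio rise of at least 3 SD of vehicle wells above their mean, in both replicate wells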;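 further: 0% = vehicle mean plus 3 SD and 100% = vehicle minus unstimulated blank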); settings: CHO KCNQ1 stable, FluxOR thallium flux fluorescence; at 10 µM; active compounds read high; beyond 3SD, as % of vehicle-control signal
[20] = target: Potassium voltage-gated channel subfamily KQT member 2 (Rattus norvegicus) (UniProt O88943); test: rat KCNQ2 channel potentiators, confirmation, cell-based, CHO, FluxOR thallium flux, duplicate (AID 2287;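 active means fluorescence ratio rising 3 SD or more over the vehicle control mean in both replicates, plus primary screen hit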;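 further: peak minus minimum thallium fluorescence divided by baseline after K/Tl stimulus; 0% = vehicle mean plus 3 SD and 100% = vehicle minus unstimulated blank difference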); settings: CHO-KCNQ2 cells, FluxOR thallium flux fluorescence; at 10 µM; active compounds read high
[21] = target: Inward rectifier potassium channel 2 (Mus musculus) (UniProt P35561); test: PubChem AID 2345; settings: HEK293 Kir2.1, FluxOR thallium flux fluorescence; at 10 µM; active compounds read high;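 further: 0% = vehicle mean plus 3 SD and 100% = vehicle minus no-stimulus blank window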
[22] = target: Potassium voltage-gated channel subfamily KQT member 2 (Rattus norvegicus) (UniProt O88943); test: potentiators of retigabine-insensitive KCNQ2 W236L, mechanism study for KCNQ2 potentiator project, cell-based, rat KCNQ2 W236L, CHO, automated patch clamp (AID 2558;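 active means current increase at least 3 SD of the untreated controls above them in both duplicate recordings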); settings: at 25 µM; outcome: automated patch clamp current

Short transient receptor potential channel 4 (Mus musculus), sequence (Q9QUQ5 whole entry, looked up): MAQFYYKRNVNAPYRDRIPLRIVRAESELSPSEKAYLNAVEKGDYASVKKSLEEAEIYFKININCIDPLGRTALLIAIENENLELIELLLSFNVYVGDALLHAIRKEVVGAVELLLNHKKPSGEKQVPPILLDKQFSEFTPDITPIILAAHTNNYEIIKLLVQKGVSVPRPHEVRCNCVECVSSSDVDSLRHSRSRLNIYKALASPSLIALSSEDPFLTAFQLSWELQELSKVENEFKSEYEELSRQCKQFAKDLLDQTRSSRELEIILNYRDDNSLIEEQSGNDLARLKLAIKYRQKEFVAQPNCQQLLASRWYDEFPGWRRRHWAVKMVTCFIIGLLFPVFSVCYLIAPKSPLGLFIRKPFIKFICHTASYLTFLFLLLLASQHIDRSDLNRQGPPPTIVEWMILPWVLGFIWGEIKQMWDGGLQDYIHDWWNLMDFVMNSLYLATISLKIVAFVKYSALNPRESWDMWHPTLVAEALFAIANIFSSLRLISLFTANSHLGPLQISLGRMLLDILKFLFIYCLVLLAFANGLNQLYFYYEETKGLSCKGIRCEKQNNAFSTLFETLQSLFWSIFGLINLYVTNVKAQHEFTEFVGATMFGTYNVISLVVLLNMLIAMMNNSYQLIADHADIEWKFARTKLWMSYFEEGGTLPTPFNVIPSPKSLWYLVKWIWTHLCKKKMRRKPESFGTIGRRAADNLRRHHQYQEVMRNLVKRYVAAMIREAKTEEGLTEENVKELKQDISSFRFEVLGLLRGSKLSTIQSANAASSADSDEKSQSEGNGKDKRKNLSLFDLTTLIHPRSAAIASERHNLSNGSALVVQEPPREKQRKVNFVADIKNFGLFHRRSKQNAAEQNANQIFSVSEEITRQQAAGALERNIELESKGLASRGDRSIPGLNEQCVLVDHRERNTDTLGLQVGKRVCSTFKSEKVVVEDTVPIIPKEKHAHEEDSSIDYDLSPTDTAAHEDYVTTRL
Short transient receptor potential channel 6 (Mus musculus), sequence (Q61143 whole entry, looked up): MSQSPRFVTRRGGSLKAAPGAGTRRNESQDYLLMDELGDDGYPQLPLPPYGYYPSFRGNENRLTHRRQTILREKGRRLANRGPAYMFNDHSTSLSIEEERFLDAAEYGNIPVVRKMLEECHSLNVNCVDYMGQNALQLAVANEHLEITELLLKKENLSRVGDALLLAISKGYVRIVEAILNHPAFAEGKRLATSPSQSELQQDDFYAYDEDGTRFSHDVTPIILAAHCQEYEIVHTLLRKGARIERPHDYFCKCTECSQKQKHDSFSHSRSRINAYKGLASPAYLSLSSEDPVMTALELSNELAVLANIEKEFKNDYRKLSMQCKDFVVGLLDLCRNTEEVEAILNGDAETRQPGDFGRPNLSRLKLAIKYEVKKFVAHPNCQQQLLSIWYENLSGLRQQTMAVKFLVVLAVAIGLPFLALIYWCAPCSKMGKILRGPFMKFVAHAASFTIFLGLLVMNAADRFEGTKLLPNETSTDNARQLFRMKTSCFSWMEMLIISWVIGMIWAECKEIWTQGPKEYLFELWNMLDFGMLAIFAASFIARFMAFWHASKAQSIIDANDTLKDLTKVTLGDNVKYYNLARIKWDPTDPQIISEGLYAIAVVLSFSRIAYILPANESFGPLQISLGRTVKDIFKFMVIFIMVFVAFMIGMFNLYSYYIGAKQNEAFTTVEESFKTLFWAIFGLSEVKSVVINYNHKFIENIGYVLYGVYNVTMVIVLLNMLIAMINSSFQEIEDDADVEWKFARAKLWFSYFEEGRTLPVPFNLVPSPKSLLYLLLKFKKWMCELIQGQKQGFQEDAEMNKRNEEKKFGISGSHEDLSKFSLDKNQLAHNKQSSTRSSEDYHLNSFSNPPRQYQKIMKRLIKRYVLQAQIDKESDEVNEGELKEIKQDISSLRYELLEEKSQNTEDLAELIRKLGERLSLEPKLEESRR
Potassium voltage-gated channel subfamily KQT member 1 (Homo sapiens), sequence (P51787 whole entry, looked up): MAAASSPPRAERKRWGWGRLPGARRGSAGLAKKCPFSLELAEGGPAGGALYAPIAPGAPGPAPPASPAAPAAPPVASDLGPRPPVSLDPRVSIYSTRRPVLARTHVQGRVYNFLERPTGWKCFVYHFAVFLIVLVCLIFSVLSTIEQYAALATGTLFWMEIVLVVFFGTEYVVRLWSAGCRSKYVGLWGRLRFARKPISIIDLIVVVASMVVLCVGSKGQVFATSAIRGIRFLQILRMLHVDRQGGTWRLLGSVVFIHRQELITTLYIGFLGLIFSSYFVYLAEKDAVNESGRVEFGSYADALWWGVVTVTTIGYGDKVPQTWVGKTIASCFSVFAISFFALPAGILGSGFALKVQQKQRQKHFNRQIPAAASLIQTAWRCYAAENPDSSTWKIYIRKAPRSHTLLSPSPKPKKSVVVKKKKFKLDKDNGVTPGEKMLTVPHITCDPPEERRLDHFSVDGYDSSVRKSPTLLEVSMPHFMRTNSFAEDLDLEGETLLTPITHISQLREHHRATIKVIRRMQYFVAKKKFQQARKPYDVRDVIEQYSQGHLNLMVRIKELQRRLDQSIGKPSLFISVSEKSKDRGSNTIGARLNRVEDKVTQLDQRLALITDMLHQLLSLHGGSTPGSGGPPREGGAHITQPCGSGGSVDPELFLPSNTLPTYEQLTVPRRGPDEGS
Inward rectifier potassium channel 2 (Mus musculus), sequence (P35561 whole entry, looked up): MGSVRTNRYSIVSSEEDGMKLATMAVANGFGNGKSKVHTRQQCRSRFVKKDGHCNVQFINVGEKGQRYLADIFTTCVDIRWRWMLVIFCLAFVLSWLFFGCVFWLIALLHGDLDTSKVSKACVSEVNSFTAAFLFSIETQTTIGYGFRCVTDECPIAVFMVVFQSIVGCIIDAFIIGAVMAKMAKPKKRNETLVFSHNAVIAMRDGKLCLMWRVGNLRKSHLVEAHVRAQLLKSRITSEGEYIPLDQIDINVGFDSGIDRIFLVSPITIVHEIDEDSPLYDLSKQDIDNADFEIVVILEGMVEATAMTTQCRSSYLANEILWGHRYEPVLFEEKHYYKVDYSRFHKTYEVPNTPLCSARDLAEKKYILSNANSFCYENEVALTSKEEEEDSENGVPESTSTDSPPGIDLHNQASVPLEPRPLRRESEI

CN(CC(=O)Nc1sc2c(c1C#N)CCCCC2)Cc1nc2ccccc2c(=O)[nH]1
inactive: outcome [1] | outcome [2] | outcome [3] | outcome [4] | outcome [5] | outcome [6] | outcome [7] | outcome [8] | outcome [9] | outcome [10] | outcome [11] | outcome [12] | outcome [13] | outcome [14] | outcome [15] | outcome [16] | outcome [17]

CN(C)CCCNc1ncnc2c1cnn2-c1ccccc1
active: potentiation [3] 16% | potentiation [4] 17% | potentiation [15] 28.6%
inactive: outcome [1] | outcome [2] | outcome [5] | outcome [6] | outcome [7] | outcome [8] | outcome [9] | outcome [10] | outcome [11] | outcome [12] | outcome [13] | outcome [14] | outcome [16] | outcome [17]

Cc1ccc(C(=O)c2no[n+]([O-])c2C(=O)c2ccc(C)cc2)cc1
inactive: outcome [1] | outcome [2] | outcome [5] | outcome [6] | outcome [7] | outcome [8] | outcome [9] | outcome [10] | outcome [11] | outcome [12] | outcome [13] | outcome [14] | outcome [16] | outcome [17]
active: potentiation [3] 23% | potentiation [4] 89% | potentiation [15] 59.9%

CC(C)c1ccc(C(C)NCCS(=O)(=O)c2ccc(Br)cc2)cc1 (centres undefined)
active: potentiation [15] 21.2%
inactive: outcome [1] | outcome [2] | outcome [3] | outcome [4] | outcome [5] | outcome [6] | outcome [7] | outcome [8] | outcome [9] | outcome [10] | outcome [11] | outcome [12] | outcome [13] | outcome [14] | outcome [16] | outcome [17]

CC(C)(C)C1CCC(C(=O)NCC(c2cccs2)N2CCOCC2)CC1 (centres undefined)
active: potentiation, less the hit threshold [20] 13.3%
inactive: activity increase over 3SD of controls [18] -27.5% | activation over 3SD threshold [19] -18.7% | activity over 3SD threshold [21] -57.7% | outcome [22]

Cn1c(SCCOc2ccccc2F)nc2ccccc2c1=O
active: potentiation [4] 10%
inactive: outcome [1] | outcome [2] | outcome [3] | outcome [5] | outcome [6] | outcome [7] | outcome [8] | outcome [9] | outcome [10] | outcome [11] | outcome [12] | outcome [13] | outcome [14] | outcome [15] | outcome [16] | outcome [17]

C=CCn1c(SCC(=O)c2ccc(NS(=O)(=O)c3ccccc3)cc2)nnc1-c1cccs1
inactive: outcome [1] | outcome [2] | outcome [3] | outcome [4] | outcome [5] | outcome [6] | outcome [7] | outcome [8] | outcome [9] | outcome [10] | outcome [11] | outcome [12] | outcome [13] | outcome [14] | outcome [16] | outcome [17]
active: potentiation [15] 14%

Cc1ccc(CN(C(=O)c2cc(=O)c3cc(Cl)c(C)cc3o2)C2CCS(=O)(=O)C2)cc1 (centres undefined)
active: potentiation [15] 64%
inactive: outcome [1] | outcome [2] | outcome [3] | outcome [4] | outcome [5] | outcome [6] | outcome [7] | outcome [8] | outcome [9] | outcome [10] | outcome [11] | outcome [12] | outcome [13] | outcome [14] | outcome [16] | outcome [17]
